Assay results reported in PubChem BioAssay (NCI).
The panel holds about 83,000 compounds, 20% with a hit somewhere; the sample as a whole holds those more often.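 Assay: single dose, 48 h. Readout: percent growth (0 = no net growth; negative = cell death). Active: <10.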 Active and inactive are the calls of the source.

Key:
Assay in all cases: NCI-60 one-dose screen, 48 h (100 = growth as untreated, 0 = no growth, -100 = all killed)
Conditions in all cases: 10 µM unless noted
[1] = tested on: HCT-15 colon
[2] = tested on: HT29 colon
[3] = tested on: SNB-75 CNS
[4] = tested on: SNB-19 CNS
[5] = tested on: U251 CNS
[6] = tested on: PC-3 prostate
[7] = tested on: SK-MEL-5 melanoma
[8] = tested on: UACC-62 melanoma
[9] = tested on: LOX IMVI melanoma
[10] = tested on: SK-MEL-28 melanoma
[11] = tested on: SK-MEL-2 melanoma
[12] = tested on: EKVX NSCLC
[13] = tested on: SN12C renal
[14] = tested on: UO-31 renal
[15] = tested on: TK-10 renal
[16] = tested on: ACHN renal
[17] = tested on: CAKI-1 renal
[18] = tested on: A498 renal
[19] = tested on: CCRF-CEM leukemia

Measured: growth

COc1ccc(-c2cc(-c3ccc(Cl)cc3)nc(NCCCCNc3ccnc4cc(Cl)ccc34)n2)cc1
active: [1] 0.532% | [2] 4.81% | [9] -78.3% | [10] -7.9% | [18] 3.15% | [19] 7.63%
inactive: [3] 99.5% | [4] 95.5% | [5] 70.9% | [6] 54.8% | [7] 26.8% | [8] 84.8% | [11] 78% | [12] 77.3% | [13] 77.1% | [14] 35.5% | [15] 107% | [16] 91.8% | [17] 64.3%

CC1(C)NCCC[C@]2(C)[C@H]3C=CC4=C5C[C@](C)(CO)CC[C@]5(C)CC[C@@]4(C)[C@]3(C)CC[C@@H]12
active: [1] -89.3% [100 µM] | [2] -62.1% [100 µM] | [3] -97.7% [100 µM] | [4] -90.4% [100 µM] | [5] -59.7% [100 µM] | [6] -79.1% [100 µM] | [7] -91.5% [100 µM] | [8] -94.3% [100 µM] | [9] -91.5% [100 µM] | [10] -97.3% [100 µM] | [11] -84.9% [100 µM] | [12] -87.1% [100 µM] | [13] -94% [100 µM] | [14] -98.1% [100 µM] | [15] -78.3% [100 µM] | [16] -95.4% [100 µM] | [17] -96.5% [100 µM] | [18] -88.7% [100 µM] | [19] -44.1% [100 µM]

COc1ccc(-c2cc(-c3ccc(Cl)cc3)nc(SCCCCCCC(=O)NO)n2)cc1
inactive: [1] 15.5% | [2] 10.8% | [3] 34.5% | [4] 35.9% | [5] 19% | [6] 49.2% | [8] 14.9% | [10] 57.6% | [11] 87.1% | [12] 44.2% | [13] 41.3% | [14] 11.8% | [15] 34.7% | [16] 16.1% | [18] 52%
active: [7] -6.04% | [9] -17.6% | [17] 4.58% | [19] 3.36%

CNC(=O)c1cc(Oc2ccc3nc(NC(=O)c4ccc5ncccc5c4)sc3c2)ccn1
inactive: [1] 91.1% | [2] 69.9% | [3] 86.5% | [4] 95.1% | [5] 93.6% | [6] 93.2% | [7] 86.4% | [8] 94.9% | [9] 99.6% | [10] 101% | [11] 86.2% | [12] 87.5% | [13] 92.6% | [14] 77% | [15] 90.5% | [16] 102% | [17] 89.9% | [18] 88.3% | [19] 91%

COc1cc2c(=O)[nH]c3cc([N+](=O)[O-])ccc3c2cc1[N+](=O)[O-]
inactive: [1] 46% | [2] 30.6% | [3] 36.5% | [4] 58.3% | [5] 37.8% | [6] 55.2% | [7] 41.3% | [8] 41.4% | [9] 36.7% | [10] 78.5% | [11] 86.1% | [12] 48.3% | [13] 52.6% | [14] 19.6% | [15] 52.1% | [16] 21.8% | [17] 45.7%
active: [18] -2.09%

CC(C)C1=NOC(=O)C1=Cc1cn(-c2cccnc2)nc1-c1ccccc1
inactive: [1] 94.2% | [2] 99.1% | [3] 88.4% | [4] 93.9% | [5] 83.5% | [6] 94.1% | [7] 102% | [8] 90.4% | [9] 80.2% | [10] 112% | [11] 111% | [12] 100% | [13] 87.5% | [14] 89.7% | [15] 101% | [16] 99.2% | [17] 78% | [18] 99.2% | [19] 11.4%

COc1ccc2c(c1)c(-c1noc(C(=O)c3cn(C)c4ncc(Br)cc34)n1)cn2C
inactive: [1] 68.4% | [2] 58% | [4] 78.7% | [5] 68.6% | [6] 39.7% | [7] 50.6% | [8] 65.6% | [9] 70.9% | [10] 71.1% | [11] 97.4% | [12] 75.4% | [13] 77.6% | [14] 70.5% | [15] 21.8% | [16] 39.8% | [17] 68.9% | [18] 48.5% | [19] 56.9%
active: [3] -12.8%
